A short description of test [1]: inhibitors of TNFa-induced NFkB p65 translocation, primary screen, imaging, HUVEC, MLSMR starter and 10KST1 sets (AID 438;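 active means inhibition above 20% together with a positive visual image hit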;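 further: compound added about 3h40 before a 20 min TNFalpha stimulation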;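 on inhibition: signal is the nuclear over cytoplasmic p65 intensity ratio per well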). To be noted: HUVEC TNFa-induced p65 nuclear translocation; cell count: measured here: nuclei count (cytotoxicity indicator), at 2.08 µM; inhibition: at 2 µM, stronger effect = higher value, 0% TNFa-plus-vehicle, 100% no-TNFa wells.
Test [2] is described as follows: reduction of polyQ htt aggregates in cells – imaging, exon1htt(103Q)mCFP cells, high-content imaging, primary screen (AID 483;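 active means visual image review flags a hit and inhibition of aggregation exceeds 20%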;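 further: compound exposure lasted 3 days before fixation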;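 on nuclei count: percent of the per-plate median nuclei count of sample wells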). To be noted: exon1htt(103Q)mCFP cell line, aggregate imaging, at 2 µM; inhibition of aggregation: stronger effect = higher value; nuclei count: measured here: cell count, toxicity.
Test [3] can be described thus: endothelial E-selectin expression blockers – imaging, HUVEC, immunofluorescence, MLSMR starter and 10KST1 sets, primary screen (AID 487;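 active means visually confirmed hit in the image check and inhibition above 20%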;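 on inhibition: signal is fraction of cell area covered by stained E-selectin grains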;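 on nuclei count: 100% = median nuclei count of all wells on the same plate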). To be noted: HUVEC TNFalpha-induced E-selectin immunofluorescence imaging, at 2 µM; inhibition: stronger effect = higher value; nuclei count: measured here: cell number, toxicity.
Test [4] has as its target Voltage-gated potassium channel subunit beta-2 (Rattus norvegicus) (UniProt P62483). The experiment in a line: inhibitors of rat Kvbeta2 reductase activity – biochemical, NADPH fluorescence, primary screen (AID 622;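 active means fluorescence slope higher than the sample average by over 3 SD, cut at about -0.22 in these data, passing the limit was not always enough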;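 further: slope of raw intensity against log time taken from 70 to 1610 s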). To be noted: recombinant KvBeta, 4-cyanobenzaldehyde reduction, at 10 µM, stronger effect = higher value.
For test [5] the target is unchanged. The experiment in a line: enhancers of rat Kvbeta2 NADPH turnover – biochemical, NADPH fluorescence, primary screen (AID 623;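 active means NADPH fluorescence slope more negative than the mean of all samples by about 3 SD, 99.7% confidence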;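 further: fluorescence intensity change per second fitted from 20 to 320 s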). To be noted: Recombinant KvBeta, NADPH fluorescence decrease slope, 10 min; at 10 µM; stronger effect = lower value.
Test [6] deals with Alpha-2C adrenergic receptor (Homo sapiens) (UniProt P18825). The experiment in a line: compounds altering alpha2C-coupled GIRK flux – cell-based, HEK293 alpha2C/GIRK1/2, thallium flux, primary screen (AID 624).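 Further: slope of fluorescence ratio to pre-addition baseline per second over 15 to 24 s.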 To be noted: thallium flux BTC fluorescence, at 10 µM, actives lie on both sides.
A short description of test [7]: blockers of RIG-like receptor reporter activation – cell-based, Sendai virus stimulus, luciferase, 10K MLSCN set, TLR/RLR signaling modifier project, primary screen (AID 602276;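 active means inhibition at or above 50% at 10 µM; inactive means inhibition below 50%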;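 further: firefly luciferase from ISG56 promoter only with Renilla not read in this screen; 0% = Sendai virus plus DMSO and 100% = medium plus DMSO without virus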). To be noted: HEK293 RL24 IRF3 luciferase reporter, at 10 µM, stronger effect = higher value.
A short description of test [8]: TLR3 IRF3 reporter activation blockers – cell-based, poly I:C stimulus, luciferase, 10K MLSCN set, primary screen (AID 602277;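 active means inhibition of the reporter signal at or above 50%; inactive means inhibition below 50%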). To be noted: HEK293-TLR3 RL24 IRF3 luciferase reporter, at 10 µM, stronger effect = higher value.

From PubChem BioAssay come the findings set out here.

Each structure is given as a SMILES string. Calls of active or inactive are those of the source.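 How the source made its calls, unless noted: active means fluorescence slope after compound addition differing from the mean of all screened samples at 99.7% confidence, in either direction; inactive means the rest.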 Where a SMILES comes first, the peptide text is derived from it. [ ]: non-standard residue; d: D form. The star is where a group is joined. ξ: configuration not given here. Cbz = O=C(OCc1ccccc1)*; ξK = NCCCCC(N)C(=O)O

Sequence of Voltage-gated potassium channel subunit beta-2 (Rattus norvegicus) (P62483 whole entry, looked up): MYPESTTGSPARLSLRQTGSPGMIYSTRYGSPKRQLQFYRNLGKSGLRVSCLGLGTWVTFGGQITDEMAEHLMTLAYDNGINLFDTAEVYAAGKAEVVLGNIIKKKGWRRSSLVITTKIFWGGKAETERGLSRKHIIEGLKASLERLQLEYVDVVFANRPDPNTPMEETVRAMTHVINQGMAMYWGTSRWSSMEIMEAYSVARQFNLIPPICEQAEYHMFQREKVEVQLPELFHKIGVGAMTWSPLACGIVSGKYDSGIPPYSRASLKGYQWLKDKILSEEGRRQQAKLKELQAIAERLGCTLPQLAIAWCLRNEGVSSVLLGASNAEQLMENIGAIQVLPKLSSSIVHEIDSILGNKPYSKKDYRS
Sequence of Alpha-2C adrenergic receptor (Homo sapiens) (P18825 whole entry, looked up): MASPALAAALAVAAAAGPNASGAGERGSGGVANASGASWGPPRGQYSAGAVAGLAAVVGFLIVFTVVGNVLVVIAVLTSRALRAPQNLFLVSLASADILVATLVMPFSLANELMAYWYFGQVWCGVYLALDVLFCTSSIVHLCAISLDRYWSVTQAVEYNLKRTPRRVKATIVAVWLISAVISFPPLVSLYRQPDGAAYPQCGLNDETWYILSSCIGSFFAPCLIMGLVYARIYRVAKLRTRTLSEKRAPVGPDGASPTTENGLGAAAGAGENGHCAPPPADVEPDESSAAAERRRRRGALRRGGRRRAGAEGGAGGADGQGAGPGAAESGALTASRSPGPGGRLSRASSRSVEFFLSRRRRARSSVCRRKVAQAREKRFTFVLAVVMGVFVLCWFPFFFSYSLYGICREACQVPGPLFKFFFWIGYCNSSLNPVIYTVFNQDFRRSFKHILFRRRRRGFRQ

For `Cn1cnc2cc(NC(=O)c3ccc(Cl)cc3)ccc21`, the cell count in test [1] stood at 829. Moreover, the inhibition in test [1] was 6.9% (inactive); in test [3] it was 3.1% (inactive); in test [7], -39.3% (inactive); in test [8], -143% (inactive). In addition, the inhibition of aggregation in test [2] is 22.8% (inactive). Moreover, the nuclei count in test [2] came out at 74.5%; in test [3], 106%. The fluorescence slope in test [4] was -0.387 (inactive). For the same compound, in test [5], the NADPH fluorescence slope is 2.4e-05 (inactive). The slope in test [6] was 0.00603 (inactive).

Turning to `COc1ccc(C(=O)N2CCN(c3nc4cc(C)ccc4cc3C#N)CC2)c(OC)c1`, in test [1], the cell count came out at 383. Further, the inhibition in test [1] is 7.6% (inactive); in test [3] it was -49.6% (inactive); in test [7] it was 14.5% (inactive); in test [8], 22% (inactive). In test [2], the inhibition of aggregation is -9.9% (inactive). Moreover, the nuclei count in test [2] was determined as 102%; in test [3] it was 115%. Further, in test [4], the fluorescence slope was -0.595 (inactive). Moreover, in test [5], the NADPH fluorescence slope was -2.2e-05 (inactive). Moreover, in test [6], the slope is 0.00559 (inactive).

For the compound `O=[n+]1c2c(n([O-])c3c1CCCC3)CCCC2`, the cell count in test [1] turned out to be 658. For the same compound, the inhibition in test [1] was 5.8% (inactive); in test [3], 54.7% (inactive); in test [7] it was 11.8% (inactive); in test [8] it was 24% (inactive). For the same compound, the inhibition of aggregation in test [2] was -17.7% (inactive). The values for the nuclei count in test [2] and in test [3] were 109% and 75.8%, respectively. Further, the fluorescence slope in test [4] was -0.399 (inactive). Further, the NADPH fluorescence slope in test [5] was -6.5e-05 (inactive). In test [6], the slope was 0.00619 (inactive).

Take `Cc1cc(C(=O)NCCCN2CCN(C3CCCCC3)CC2)n(-c2ccccc2)n1`: the cell count in test [1] is 685. Also, the inhibition in test [1] is -2.2% (inactive); in test [3], -70.3% (inactive); in test [7], -18.1% (inactive); in test [8], 17.8% (inactive). Besides, the inhibition of aggregation in test [2] was -2.4% (inactive). For the same compound, the results for the nuclei count in test [2] and in test [3] were 101% and 114%, respectively. In addition, the fluorescence slope in test [4] was -0.588 (inactive). In addition, the NADPH fluorescence slope in test [5] was -2.7e-05 (inactive). In addition, the slope in test [6] was 0.00679 (inactive).

For `COC(=O)C(CCCCNC(=O)OCc1ccccc1)NC(=O)CN` (centres undefined) (H-Gly-[ξK](Cbz)-OMe), the cell count in test [1] was 529. Also, the inhibition was -6.5% (inactive) in test [1], -14% (inactive) in test [3], 4.8% (inactive) in test [7] and 6.56% (inactive) in test [8]. Moreover, the inhibition of aggregation in test [2] is 11.4% (inactive). The nuclei count in test [2] was 104%; in test [3] it was 71.3%. The fluorescence slope in test [4] is -0.623 (inactive). The NADPH fluorescence slope in test [5] was -2.9e-05 (inactive). Further, the slope in test [6] was 0.00756 (inactive).

For `COc1ccc(OCC(O)Cn2c(Br)nc3c2c(=O)[nH]c(=O)n3C)cc1` (centres undefined), the cell count in test [1] came out at 221. For the same compound, the inhibition is 2.4% (inactive) in test [1], -39.9% (inactive) in test [3], 35% (inactive) in test [7] and 27.6% (inactive) in test [8]. Further, the inhibition of aggregation in test [2] is 15.5% (inactive). In addition, the nuclei count in test [2] came to 74.9%; in test [3] it was 155%. Moreover, the fluorescence slope in test [4] is -0.6 (inactive). The NADPH fluorescence slope in test [5] is -3.5e-05 (inactive). The slope in test [6] is 0.00397 (inactive).

As to `CCOc1ccccc1NC(=O)CCN1CCN(S(=O)(=O)c2ccc(Br)cc2)CC1`, the cell count in test [1] was found to be 572. For the same compound, the inhibition is -12.3% (inactive) in test [1], -67.4% (inactive) in test [3], 12.6% (inactive) in test [7] and 21.5% (inactive) in test [8]. Besides, the inhibition of aggregation in test [2] was -10.2% (inactive). Moreover, the values for the nuclei count in test [2] and in test [3] were 117% and 65.1%, respectively. Besides, in test [4], the fluorescence slope was -0.526 (inactive). Also, in test [5], the NADPH fluorescence slope was -5.3e-05 (inactive). Moreover, in test [6], the slope was 0.00415 (inactive).

Take `N#CCc1c(C#N)c(N)nc(N2CCN(S(=O)(=O)c3ccccc3)CC2)c1C#N`: in test [1], the cell count came to 349. Besides, the inhibition was 1.3% (inactive) in test [1], 14.3% (inactive) in test [3], 11% (inactive) in test [7] and 34.3% (inactive) in test [8]. The inhibition of aggregation in test [2] was -7.2% (inactive). Moreover, the figures for the nuclei count in test [2] and in test [3] were 96.4% and 108%, respectively. Besides, the fluorescence slope in test [4] is -0.427 (inactive). Also, the NADPH fluorescence slope in test [5] was -4.2e-05 (inactive). The slope in test [6] is 0.00665 (inactive).

As for `O=C(Nc1ccc(Br)cc1F)c1sccc1-n1cccc1`, the cell count in test [1] was 616. Besides, the inhibition is -12.7% (inactive) in test [1], -10.6% (inactive) in test [3], -1.64% (inactive) in test [7] and -17.5% (inactive) in test [8]. For the same compound, in test [2], the inhibition of aggregation is -18.9% (inactive). For the same compound, the figures for the nuclei count in test [2] and in test [3] were 103% and 110%, respectively. In addition, the fluorescence slope in test [4] was -0.397 (inactive). Also, the NADPH fluorescence slope in test [5] is -3.4e-05 (inactive). Besides, the slope in test [6] was 0.00385 (inactive).

As to `Cc1nn(Cc2ccc(C(=O)NC3CCCCC3)o2)c(C)c1Br`, the cell count in test [1] amounted to 463. In addition, the inhibition was -0.6% (inactive) in test [1], -30.6% (inactive) in test [3], 7.39% (inactive) in test [7] and 11.6% (inactive) in test [8]. Further, the inhibition of aggregation in test [2] is 24.1% (inactive). The figures for the nuclei count in test [2] and in test [3] were 72.2% and 108%, respectively. The fluorescence slope in test [4] is -0.395 (inactive). The NADPH fluorescence slope in test [5] is -3.4e-05 (inactive). The slope in test [6] was 0.00387 (inactive).

Turning to `Cc1ccc2cc(CN(CCN3CCCC3)C(=O)Nc3ccc(F)cc3)c(=O)[nH]c2c1C`, in test [1], the cell count came out at 540. Also, the inhibition in test [1] is -29.6% (inactive); in test [3], -47.4% (inactive); in test [7] it was 3.48% (inactive); in test [8] it was 16.1% (inactive). Also, in test [2], the inhibition of aggregation was -45.2% (inactive). Further, the nuclei count was determined as 109% in test [2] and 111% in test [3]. Also, the fluorescence slope in test [4] was -0.587 (inactive). For the same compound, the NADPH fluorescence slope in test [5] is 2.1e-05 (inactive). For the same compound, the slope in test [6] was 0.00603 (inactive).

As to `O=c1c(-c2ccccc2)coc2c(CN3CCOCC3)c(O)ccc12`, the cell count in test [1] turned out to be 335. For the same compound, the inhibition in test [1] is -2.5% (inactive); in test [3], -116% (inactive); in test [7], -3.14% (inactive); in test [8] it was 10.1% (inactive). In test [2], the inhibition of aggregation was -6.5% (inactive). Besides, the nuclei count in test [2] stood at 108%; in test [3] it was 129%. Moreover, in test [4], the fluorescence slope was -0.0601 (active). Moreover, in test [5], the NADPH fluorescence slope was 4.4e-06 (inactive). The slope in test [6] was 0.00553 (inactive).

`Cc1ccc2c(c1)CCCN2C(=O)Nc1ccc2c(c1)OCO2`: the cell count in test [1] turned out to be 365. Moreover, the inhibition in test [1] is -0.8% (inactive); in test [3] it was -34.4% (inactive); in test [7], 13.6% (inactive); in test [8] it was 14.5% (inactive). The inhibition of aggregation in test [2] was -9.3% (inactive). In addition, the nuclei count in test [2] and in test [3] was 102% throughout. Further, in test [4], the fluorescence slope was -0.592 (inactive). Also, the NADPH fluorescence slope in test [5] was -4.4e-05 (inactive). Besides, the slope in test [6] is 0.00347 (inactive).

In the case of `CCOC(=O)c1sc2nc(NC(=O)C(C)(C)C)sc2c1C`, the cell count in test [1] was 600. Moreover, the inhibition was 16.7% (inactive) in test [1], -25.6% (inactive) in test [3], -20.5% (inactive) in test [7] and -150% (inactive) in test [8]. Further, in test [2], the inhibition of aggregation is -3.3% (inactive). Further, the nuclei count in test [2] was 112%; in test [3] it was 104%. In addition, in test [4], the fluorescence slope is -0.496 (inactive). Besides, the NADPH fluorescence slope in test [5] was -2.5e-05 (inactive). For the same compound, the slope in test [6] is 0.00604 (inactive).

For orientation: inhibition means the relative decrease from the control value, in per cent.
